# Unmarked numbers belong to inactive results. Records with an inconclusive call do not appear. Where a call stands in place of a potency, no number is given. Calls of active or inactive are those of the source. Unless noted, calls come from the whole dose curve; as a rule, active = well fitted curve in the direction sought with a large enough effect in the repeat runs; inconclusive = weak or mixed curves; inactive = no such curve, though single readings can be large; an effect the other way counts as inactive or inconclusive.
# What was measured:
# [1] = qHTS assay for small molecules that induce genotoxicity in human embryonic kidney cells expressing luciferase-tagged ATAD5 (AID 651632); note: nearly all actives have a fitted effect of over 15% in size
# Summary of the method: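 A rise in luciferase signal from ATAD5-tagged HEK293T cells marks genetic stress. Cells were exposed to compounds for 16 hr at 37C, 5% CO2, then luciferase was quantified after a 30 min room-temperature incubation with Amplite.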
# [2] = qHTS assay for small molecules that induce genotoxicity in human embryonic kidney cells expressing luciferase-tagged ATAD5 - cell viability (AID 651634; calls by dose curve; note: nearly all actives have a fitted effect of over 25% in size)
# Summary of the method: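 Cytotoxicity counter-readout: after 15.5 hr compound treatment at 37C, live-cell protease activity in ATAD5-luciferase HEK293T cells measured by CellTiter-Fluor fluorescence, 30 min development at 37C.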
# [3] = qHTS assay for small molecule disruptors of the mitochondrial membrane potential - cell viability (AID 720634; calls by dose curve;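 note: human HepG2 liver cancer cells; series mostly up to about 83 µM; nearly all actives have a fitted effect of over 20% in size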)
# Summary of the method: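 Cytotoxicity was quantified from ATP content by CellTiter-Glo luminescence in the same wells as the MMP dye read-out. HepG2 (2,000 cells/well) were plated overnight and exposed to compounds for 1 hr at 37 C.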
# [4] = qHTS assay to test for compound auto fluorescence at 590 nm (red) in HepG2 cells (AID 720674)
# Summary of the method: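 Rose Bengal sodium served as the red fluorophore standard. HepG2 monolayers (overnight attachment, MEM with 10% FBS) were exposed to test compounds for 1 hr at 37 C and read at Ex 540/Em 590 nm.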
# [5] = qHTS assay to test for compound auto fluorescence at 535 nm (green) in HepG2 cells (AID 720675)
# [6] = qHTS assay to test for compound auto fluorescence at 460 nm (blue) in HEK293 cells (AID 720678)
# Summary of the method: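 HEK293 cells (2,000/well, medium with 10% dialyzed FBS) attached 4-5 hr, then exposed to compound overnight at 37C, 5% CO2. Blue fluorescence read at 405/460 nm, with triamterene as reference fluorophore.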
# [7] = qHTS assay to test for compound auto fluorescence at 590 nm (red) in HEK293 cells (AID 720679)
# Summary of the method: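 HEK293 cells (2,000/well, 10% dialyzed FBS) attached 4-5 hr, then dosed with compound or DMSO and incubated overnight at 37C, 5% CO2. Red fluorescence read at 540/590 nm, Rose Bengal sodium as reference fluorophore.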
# [8] = qHTS assay to test for compound auto fluorescence at 535 nm (green) in HEK293 cells (AID 720680)
# [9] = qHTS assay to test for compound auto fluorescence at 535 nm (green) in HEK293 cell free culture (AID 720682)
# Summary of the method: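 Each library compound, or DMSO control, is added by pintool to medium alone, comprising DMEM and 10% FBS. Emission at 535 nm following 485 nm excitation is quantified against fluorescein.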
# [10] = qHTS assay to test for compound auto fluorescence at 590 nm (red) in HEK293 cell free culture (AID 720683)
# Summary of the method: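 Tox21 10K library compounds were pinned into cell-free DMEM with 10% FBS and fluorescence was read at excitation 540 nm. Activity is expressed as Rose Bengal sodium equivalency.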
# [11] = qHTS assay to test for compound auto fluorescence at 590 nm (red) in HepG2 cell free culture (AID 720684)
# Summary of the method: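 Readout: intrinsic compound fluorescence at 590 nm emission after 540 nm excitation, scaled to Rose Bengal sodium. Matrix was cell-free MEM with 10% FBS; DMSO vehicle wells served as control.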
# [12] = qHTS assay to test for compound auto fluorescence at 460 nm (blue) in HepG2 cell free culture (AID 720685)
# Summary of the method: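 Cell-free plates of MEM plus 10% FBS received 23 nL compound or DMSO vehicle; blue-channel (405/460 nm) intensity scored against triamterene as reference fluorophore.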
# [13] = qHTS assay to test for compound auto fluorescence at 535 nm (green) in HepG2 cell free culture (AID 720686)
# [14] = qHTS assay to test for compound auto fluorescence at 460 nm (blue) in HepG2 cells (AID 720687)
# Summary of the method: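 Cells (2,000/well in MEM with 10% FBS) attached overnight at 37 C, then were exposed to compound or DMSO for 1 hr at 37 C, 5% CO2. Fluorescence read at Ex/Em 405/460 nm, expressed as triamterene-equivalent signal.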
# [15] = target: Glucocorticoid receptor (Homo sapiens) (UniProt P04150); assay: qHTS assay to identify small molecule antagonists of the glucocorticoid receptor (GR) signaling pathway (AID 720692; active = well fitted inhibition curve with a large enough effect in the signal ratio in the repeat runs, not every such curve was filed as active; the % refers to the signal ratio; note: potency is the fitted concentration of half-maximal effect)
# Summary of the method: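 Inhibition of dexamethasone-driven (5 nM final) beta-lactamase expression was measured in GRE-reporter HeLa cells over 18 h at 37C. Fluorescence was read after 2 h with the B/G FRET substrate at room temperature.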
# [16] = qHTS assay for small molecule disruptors of the mitochondrial membrane potential (AID 720635); note: potency is the fitted concentration of half-maximal effect
# Summary of the method: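 HepG2 cells (2,000/well) attached overnight at 37C, then took compound for 1 hr at 37C, 5% CO2. Mito-MPS dye was added for 30 min; fluorescence was read at 490/535 nm (monomers) and 540/590 nm (aggregates).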
# [17] = qHTS assay to test for compound auto fluorescence at 460 nm (blue) in HEK293 cell free culture (AID 720681)
# Summary of the method: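 Test compounds were pinned into cell-free culture medium (DMEM with 10% FBS) and fluorescence was read directly at Ex/Em 405/460 nm. Signals were expressed as fluorescence equivalents of triamterene, with DMSO vehicle as control.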
# [18] = qHTS assay for small molecule agonists of the p53 signaling pathway - cell viability (AID 651633; calls by dose curve; note: nearly all actives have a fitted effect of over 30% in size; note: potency is the fitted concentration of half-maximal effect;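 for activity change, negative = cytotoxicity: p53RE-bla HCT reporter cells with a stable beta-lactamase p53 reporter; series mostly up to about 83 µM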)
# Summary of the method: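 p53RE-bla cells, seeded at 4,000 per well and rested 5 h at 37 C/5% CO2, received compounds in DMSO for 16 h at 37 C. CellTiter-Glo was then added, and luminescence was read after 30 min at room temperature to gauge cytotoxicity.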
# [19] = target: Glucocorticoid receptor (Homo sapiens) (UniProt P04150); assay: qHTS assay to identify small molecule agonists of the glucocorticoid receptor (GR) signaling pathway (AID 720691; active = well fitted activation curve with a large enough effect in the signal ratio in the repeat runs, not every such curve was filed as active; the % refers to the signal ratio)
# Summary of the method: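 Agonist-mode qHTS in HeLa cells stably expressing a glucocorticoid-response-element beta-lactamase reporter. Fluorescence intensity read with FRET substrate (2 h, room temperature) after 18 h compound treatment at 37 C.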
# Glucocorticoid receptor (Homo sapiens), sequence (P04150 whole entry, looked up): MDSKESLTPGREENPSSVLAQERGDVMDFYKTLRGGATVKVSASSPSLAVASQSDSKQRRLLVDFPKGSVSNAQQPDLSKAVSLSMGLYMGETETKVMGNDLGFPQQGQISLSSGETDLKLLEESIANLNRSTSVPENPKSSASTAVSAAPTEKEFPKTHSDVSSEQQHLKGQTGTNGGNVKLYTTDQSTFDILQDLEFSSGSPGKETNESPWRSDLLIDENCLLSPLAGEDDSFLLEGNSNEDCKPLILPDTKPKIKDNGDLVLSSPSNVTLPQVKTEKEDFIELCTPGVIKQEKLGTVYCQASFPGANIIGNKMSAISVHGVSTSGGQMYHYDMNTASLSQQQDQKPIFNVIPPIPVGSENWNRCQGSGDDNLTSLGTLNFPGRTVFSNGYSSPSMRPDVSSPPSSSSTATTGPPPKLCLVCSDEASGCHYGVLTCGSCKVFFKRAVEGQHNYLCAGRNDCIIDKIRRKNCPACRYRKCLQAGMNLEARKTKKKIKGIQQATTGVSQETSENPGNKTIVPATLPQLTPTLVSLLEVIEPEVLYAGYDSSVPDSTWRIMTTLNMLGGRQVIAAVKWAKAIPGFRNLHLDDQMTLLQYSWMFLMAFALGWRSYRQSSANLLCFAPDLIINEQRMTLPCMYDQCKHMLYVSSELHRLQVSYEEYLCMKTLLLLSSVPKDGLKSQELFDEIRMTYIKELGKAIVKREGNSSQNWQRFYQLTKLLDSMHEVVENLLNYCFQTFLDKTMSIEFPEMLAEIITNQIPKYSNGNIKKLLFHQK
smiles,measurement,setting,value
O[C@@H](CNC[C@H](O)[C@H]1CCc2cc(F)ccc2O1)[C@@H]1CCc2cc(F)ccc2O1,Potency,[1],inactive
same,Potency,[2],inactive
same,outcome,[3],inactive
same,outcome,[4],inactive
same,outcome,[5],inactive
same,Potency,[6],inactive
same,outcome,[7],inactive
same,outcome,[8],inactive
same,outcome,[9],inactive
same,outcome,[10],inactive
same,outcome,[11],inactive
same,Potency,[12],inactive
same,outcome,[13],inactive
same,Potency,[14],inactive
same,Potency,[15],23.9 µM (active)
Oc1ccc2c(c1)Cc1ccccc1-2,Potency,[2],inactive
same,Potency,[16],27.3 µM (active)
same,outcome,[4],inactive
same,outcome,[5],inactive
same,Potency,[6],inactive
same,outcome,[7],inactive
same,outcome,[8],inactive
same,Potency,[17],inactive
same,outcome,[9],inactive
same,outcome,[10],inactive
same,outcome,[11],inactive
same,Potency,[12],inactive
same,outcome,[13],inactive
same,Potency,[14],inactive
same,Potency,[15],19.5 µM (active)
Cc1ccc(Nc2c(F)cccc2Cl)c(CC(=O)O)c1,Potency,[1],inactive
same,Potency,[18],inactive
same,outcome,[3],inactive
same,outcome,[5],inactive
same,Potency,[6],inactive
same,outcome,[7],inactive
same,outcome,[8],inactive
same,Potency,[17],inactive
same,outcome,[9],inactive
same,outcome,[10],inactive
same,outcome,[11],inactive
same,Potency,[12],inactive
same,outcome,[13],inactive
same,Potency,[14],inactive
same,Potency,[19],inactive
COC(=O)C1=C(C)NC(C)=C(C(=O)OC(C)(C)CN(C)CCC(c2ccccc2)c2ccccc2)C1c1cccc([N+](=O)[O-])c1 (stereo not drawn),Potency,[16],5.96 µM (active)
same,outcome,[4],inactive
same,outcome,[5],inactive
same,Potency,[6],inactive
same,outcome,[7],inactive
same,outcome,[8],inactive
same,Potency,[17],inactive
same,outcome,[9],inactive
same,outcome,[10],inactive
same,outcome,[11],inactive
same,Potency,[12],inactive
same,outcome,[13],inactive
same,Potency,[14],inactive
same,Potency,[19],inactive
Nc1ccc(F)cc1,Potency,[18],inactive
same,Potency,[2],inactive
same,outcome,[3],inactive
same,outcome,[4],inactive
same,outcome,[5],inactive
same,outcome,[7],inactive
same,outcome,[8],inactive
same,Potency,[17],inactive
same,outcome,[9],inactive
same,outcome,[11],inactive
same,outcome,[13],inactive
same,Potency,[14],inactive
same,Potency,[19],inactive
CCCCCCCCCCCCCOS(=O)(=O)O,Potency,[1],inactive
same,Potency,[18],68.6 µM (active)
same,outcome,[3],inactive
same,outcome,[4],inactive
same,outcome,[5],inactive
same,Potency,[6],inactive
same,outcome,[8],inactive
same,Potency,[17],inactive
same,outcome,[9],inactive
same,outcome,[11],inactive
same,Potency,[12],inactive
same,outcome,[13],inactive
same,Potency,[14],inactive
CC1=CC[C@@H]2C[C@H]1C2(C)C,activation,[1],-0.905% [at 17.9 µM]
same,"activity change, negative = cytotoxicity",[18],5.84% [at 17.9 µM]
same,"fluorescence, % of fluorescein control",[5],0.0991% [at 18.6 µM]
same,"fluorescence, % of triamterene",[6],-0.0033% [at 18.6 µM]
same,"fluorescence, % of fluorescein",[8],-0.149% [at 18.6 µM]
same,"fluorescence, % of fluorescent control",[17],0.0118% [at 18.6 µM]
same,activity change,[9],-0.0302% [at 18.6 µM]
same,"fluorescence, % of fluorescent control",[10],0.0507% [at 18.6 µM]
same,"fluorescence, % of Rose Bengal",[11],0.0249% [at 18.6 µM]
same,"fluorescence, % of fluorescent control",[12],0.0508% [at 18.6 µM]
same,"fluorescence, % of fluorescein control",[13],0.0311% [at 18.6 µM]
same,"fluorescence, % of fluorescent control",[14],-0.0004% [at 18.6 µM]
C=CCOC(=O)COCCC(C)C,Potency,[1],inactive
same,outcome,[3],inactive
same,outcome,[4],inactive
same,outcome,[5],inactive
same,Potency,[6],inactive
same,outcome,[7],inactive
same,outcome,[8],inactive
same,Potency,[17],inactive
same,outcome,[9],inactive
same,outcome,[10],inactive
same,outcome,[11],inactive
same,outcome,[13],inactive
same,Potency,[14],inactive
same,Potency,[19],inactive
CC(=O)OCCC(C)CC(C)(C)C (stereo not drawn),Potency,[18],inactive
same,Potency,[2],inactive
same,outcome,[3],inactive
same,Potency,[16],inactive
same,outcome,[5],inactive
same,Potency,[6],inactive
same,outcome,[7],inactive
same,outcome,[8],inactive
same,Potency,[17],inactive
same,outcome,[9],inactive
same,outcome,[10],inactive
same,outcome,[11],inactive
same,Potency,[12],inactive
same,outcome,[13],inactive
same,Potency,[14],inactive
same,Potency,[19],inactive
O=C1[C@@H]2[C@H]3CC[C@H](C3)[C@@H]2C(=O)N1CCCCN1CCN(c2ncccn2)CC1,Potency,[18],inactive
same,Potency,[2],inactive
same,outcome,[3],inactive
same,Potency,[16],inactive
same,outcome,[4],inactive
same,outcome,[5],inactive
same,Potency,[6],inactive
same,outcome,[7],inactive
same,outcome,[9],inactive
same,outcome,[10],inactive
same,outcome,[11],inactive
same,Potency,[12],inactive
same,outcome,[13],inactive
same,Potency,[14],inactive
same,Potency,[19],inactive
same,Potency,[15],inactive

# — PubChem BioAssay (Tox21)
